The text below walks through data of PubChem BioAssay AID485350 (ICCB-Longwood Screening Facility, Harvard Medical School, 2010).

Values joined by “and” are separate entries in the source; they are usually repeats but may differ in a detail not shown here. Identical values can stand only once. Screen size: about 84,000 compounds; about 95 (0.1%) were called active. This is one part of a sample in which actives are shown more often than they occur. Unmarked numbers belong to inactive results. No stated cut-off is given here; in the data, active means inhibition above about 25% (passing the limit was not always enough); inactive means the rest.

Usually inhibition stands for the relative decrease from the control value, in per cent.

The assay relates to BasE (2,3-dihydroxybenzoate-AMP ligase), Acinetobacter baumannii ATCC 17978. As to the kind of experiment: inhibitors of A. baumannii BasE – biochemical, Acinetobacter baumannii ATCC 17978, fluorescence polarization, primary screen (AID 485350).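 Further: 0% = negative plate control signal and 100% = positive plate control signal.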 The following applies: purified BasE, fluorescence polarization binding displacement; hits give high values; concentration not given here. Background: Polarisation of emitted light reports the rotation of a fluorescent probe.
On to `CC1CN(C(=O)Cn2nc(-c3cccc(-n4cccc4)c3)oc2=O)CC(C)O1` (centres undefined), for which the inhibition was -1.31%.
`O=C(O)CN1CCN(C(c2ccccc2)c2ccccc2)CC1`: the inhibition was 1.06%.
With `CN(C)S(=O)(=O)c1ccc(C(=O)OCC(=O)N2CCCCC2)cc1` the figure was 0.92%; with `NC(=O)CSc1nnc(SCCOc2ccccc2)s1`, 0.35%.
In the case of `CCc1c(C)nc2n(c1=O)C(CS(=O)(=O)c1ccc3ccccc3c1)CS2` (centres undefined), the inhibition was 2.08%.
In the case of `O=C(OCC(=O)N1CCOCC1)c1ccc(Cl)cc1`, the inhibition is 0.53%.
The figure for `Cc1occc1C(=O)Nc1cccc(-c2nn[nH]n2)c1` is 1.61%.
With `Nc1ccccc1C(=O)NCC1CCCO1` (centres undefined) the figure was -4.47%; with `CC1CN(C(=O)COC(=O)c2cccc3ccccc23)CC(C)O1` (centres undefined), 1.48%; with `CCn1cnc2c(=O)oc3ccc(S(=O)(=O)N4CCN(c5cc(Cl)ccc5C)CC4)cc3c21`, 2.98%.
The figure for `Cc1ccc(S(=O)(=O)N(C)CC(=O)O)cc1` is 0.19%; for `COc1ccc(S(=O)(=O)N(C)CC(=O)N2CCCC2)cc1` it is -1.85%.
For the molecule `COc1ccc(-n2c(-c3ccc(Cl)cc3)cnc2SCc2nccn2C)cc1`, the inhibition was -1.16%.
The figure for `Cc1nc(SCC(=O)NC(C)(C#N)C2CC2)c2c(C)c(C)sc2n1` (centres undefined) is -0.09%; for `COc1cccc(-c2noc(COC(=O)c3ccccc3-c3ccccc3C#N)n2)c1` it is 1.11%.
With `Cc1cc(C(=O)OCc2cc(=O)oc3cc4c(cc23)CCC4)c(C)o1` the figure was -0.6%; with `CCOc1cc(C(=O)CCC(=O)O)ccc1O`, 0.21%.
As for `CCN(CC)CC(O)Cn1c(=O)n(CC(O)CN(CC)CC)c(=O)n(CC(O)CN(CC)CC)c1=O` (centres undefined), the inhibition is -0.02%.
The figure for `Cc1ccccc1Nc1nc(N)nc(CNCc2ccccc2)n1` is 5.66%; for `CCN(CC)Cc1cc(C(=O)O)co1` it is -4.35%; for `O=C(N/N=C/c1cccnc1)c1ccc(CN2CCOCC2)cc1` it is 1.66%.
With `CC(Sc1nnc(N)s1)C(=O)NCCC1=CCCCC1` (centres undefined) the figure was 2.13%; with `O=C(CSc1nc2cc3c(cc2c(=O)n1Cc1ccc2c(c1)OCO2)OCO3)NCCc1ccccc1`, 0.07%; with `Cc1ccccc1Nc1nc(N)nc(Cn2cc(Br)ccc2=O)n1`, 2.02%.
The figure for `Cc1cc(C)n(C(=O)N2c3ccccc3Sc3ccccc32)n1` is 2.13%.
As to `CCC(CC)=NNC(=O)c1cc(-c2ccccc2)n[nH]1`, the inhibition is 0.72%.
For `Cc1ccc(S(=O)(=O)Nc2nc(O)c(C3=c4ccccc4=NC3=O)s2)cc1`, the inhibition is 2.18%.
Take `O=C(Nc1ccncc1)OCCc1ccccn1`: the inhibition is 4.83%.
With `CC(C(=O)N1CCCc2ccccc21)n1nc(-c2cccs2)oc1=O` (centres undefined) the figure was -0.37%; with `Cc1ccc(NC(=O)CCn2c(=O)sc3ccccc32)cc1C`, 2.16%; with `C(=C\c1ccccc1)/CNCCCN1CCOCC1`, 0.89%.
With `CCOC(=O)Cn1c(=O)c(=O)n(C)c2c1c(C)nn2-c1ccccc1` the figure was -0.65%; with `Cc1oc(-c2cccc(Cl)c2)nc1CN1CCCC(C(=O)N2CCN(c3cccc(Cl)c3)CC2)C1` (centres undefined), -0.15%; with `O=C1Nc2ccccc2OC1CC(=O)N1CCN(Cc2ccc3c(c2)OCO3)CC1` (centres undefined), -0.54%.
Consider `O=C1CCC2(C(=O)OCCCn3c(=O)[nH]c4ccccc43)Sc3ccccc3N12` (centres undefined), for which the inhibition is 1.34%.
The figure for `CCN(Cc1ccccc1)C(=O)c1cccc(N2C(=O)CCC2=O)c1` is 1.51%; for `Cn1c(=O)c2c(SC/C(O)=C(\C#N)c3nc4ccccc4[nH]3)nc(C(C)(C)C)nc2n(C)c1=O` it is 0.74%; for `Cc1nn(CCC#N)c2nc(-c3ccc(F)cc3)cc(C(=O)O)c12` it is 0.45%.
`S=C(Nc1cccnc1)Nc1ccccc1N1CCCCC1`: the inhibition was 3.7%.
The figure for `CN(C(=S)NCc1ccccc1)C1CCCCC1` is 1.12%.
`Cc1cc(C)nc(SCC(=O)OCC(=O)N2CCc3ccccc32)n1`: the inhibition was -2.45%.
With `Cc1cccc(C(=O)NCC(=O)NN)c1` the figure was 0.12%; with `CCc1c(C)c(C#N)c2nc3ccccc3n2c1N1CCN(Cc2cc(Cl)ccc2OC)CC1`, 0.68%; with `Cc1nn2cnnc2c(C)c1CCC(=O)NCCCc1ccccc1`, -4.03%.
The figure for `COc1ccccc1OCCCn1cc(/C=C2/C(=N)N3C=CSC3=NC2=O)c2ccccc21` is 2.49%; for `C(=N\n1cnnc1)/c1ccc(OC2OCCOC2Oc2ccc(/C=N/n3cnnc3)cc2)cc1` (centres undefined) it is 1.12%.
The figure for `Cc1ccc(N2C(=O)CCC(C(=O)OCc3nnc(-c4ccccc4)o3)C2c2cccs2)cc1` (centres undefined) is 1.51%.
As to `CCCCN(C)S(=O)(=O)c1ccc2c(c1)CCN2C(=O)CCC(=O)O`, the inhibition was 1.97%.
The figure for `CCOC(=O)c1c(-c2ccco2)csc1NC(=O)COC(=O)Cn1[nH]c(=O)c2ccccc2c1=O` is 3.28%; for `CCN(C(=O)COc1ccc(Cl)cc1C)c1ccccc1` it is 0.83%; for `COc1ccc(OCCNS(=O)(=O)Cc2ccccc2)cc1` it is 3.47%.
The figure for `CC(C)[C@H](NC(=O)C1CCCCC1)c1nc2ccccc2[nH]1` is -0.24%; for `CC12CCC(=O)N1C(C(=O)OCc1cc(=O)n3cc(Br)ccc3n1)CS2` (centres undefined) it is 3.92%; for `CCCCNc1ncc2c(n1)c(=O)c(C#N)c1[nH]c3ccccc3c(=O)n12` it is -8.32%.
In the case of `CCCc1nnc(SCC(=O)N2CCCc3ccccc32)n1CC`, the inhibition was -5.47%.
Turning to `Cc1cc(C)n(-c2ccc(C(=O)OCC(=O)C(C)(C)C)cc2)n1`, the inhibition is -0.47%.
The figure for `CC(=O)NCc1ccc(-c2csc(CC(=O)Nc3ccc(C)cc3C)n2)o1` is 0.82%.
With `CCOc1ccc(-n2cc(C(=O)N3CCN(c4ccccc4OC)CC3)c3cc(OC)c(OC)cc3c2=O)cc1` the figure was 0.29%; with `OC(CN1CCCCC1)CN1c2ccccc2Sc2ccccc21` (centres undefined), -0.28%.
The figure for `S=c1[nH]nc(-c2ccncc2)n1/N=C/c1cccnc1` is -0.5% and 1.06%; for `CCC(CO)n1c(SCC(=O)Nc2ccc(C)c(C)c2)nc2cc(OC)c(OC)cc2c1=O` (centres undefined) it is 1.28%; for `COc1ccc(-n2cc3c(c(C#N)c2=N)CC(C)(C)CC3=O)c(OC)c1` it is -12.9%.
On to `CNC(=O)c1ccc(N2CCOc3ccc(Cl)cc32)s1`, for which the inhibition was -0.32%.
With `CCN=c1sc(C(=O)Nc2ccccc2)c(C)n1CC` the figure was -0.02%; with `CN(CC(=O)Nc1ccccc1Cl)Cn1nc(-c2ccco2)oc1=S`, 1.44%.
The figure for `COC(=O)CCC1(C(=O)O)CCOC(C)(C)C1` (centres undefined) is 0.97%; for `Cc1cc(C)n(-c2ccc(Cl)c(C(=O)OCC(=O)NCc3ccco3)n2)n1` it is 1.59%; for `Cc1cc(C(=O)OCC(=O)c2cc(C)n(-c3ccc(Cl)cc3)c2C)no1` it is 1.57%.
Take `CC(C)CN(CC(C)C)C(=O)C1CCN(S(=O)(=O)c2cccc3nsnc23)CC1`: the inhibition is -0.22%.
The figure for `Cc1ccc2cc(C#N)c(NCCNC(=O)Nc3ccccc3C)nc2c1` is 4.18%.
Consider `O=C(c1cc(Cl)c(O)c(Cl)c1)N1CCc2ccccc2C1`, for which the inhibition is 3%.
The figure for `N#CCSc1[nH]c(=O)c(-c2nc(-c3ccccc3)cs2)cc1C#N` is 1.84%.
For `Cc1csc(NC(=O)C2CCC(CNS(=O)(=O)c3cccc4nsnc34)CC2)n1` (centres undefined), the inhibition is 28.5% (active).
On to `COC(=O)c1cc(S(=O)(=O)N(CCCN2CCOCC2)C2CCN(C)CC2)cn1C`, for which the inhibition is -0.33%.
In the case of `O=C(OCCN1CCCCC1)c1ccc(F)cc1`, the inhibition was -3.82%.
As for `Nn1c(SCC2CCCCO2)nnc1-c1ccncc1` (centres undefined), the inhibition is 1.26%.
In the case of `O=c1c(OCCc2ccccc2)c(-c2ccco2)oc2ccccc12`, the inhibition is 5.62%.
On to `Cc1ccc(Nc2nc(N)nc(CSc3nc4c(n3-c3ccccc3)CCCC4)n2)cc1`, for which the inhibition was -1.36%.
In the case of `CCOC(=O)CSc1ncnc2sc3c(c12)CCC3`, the inhibition was -0.59%.
The figure for `C=CCN1C(=O)S/C(=C\c2ccc(OCC(=O)OC)cc2)C1=O` is 0.73%.
For `COc1ccc(CC(=O)N/N=C2/CC(=O)CC(C)(C)C2)cc1`, the inhibition is -0.19%.
Consider `COc1ccc(C)cc1NC(=O)C(OC(=O)c1ccc(Br)o1)c1ccccc1` (centres undefined), for which the inhibition is -0.6%.
The figure for `Cc1ccc(N=C2C(=O)N(CN3CCCC(C)C3)c3ccccc32)cc1` (centres undefined) is 0.38%.
Regarding `Cc1cc2nc(N(C)C)c3ccccc3n2n1`, the inhibition is 2.28%.
For the molecule `CCN1C(=O)/C(=C/N(C(C)=O)c2ccccc2)OC1=S`, the inhibition was 1.08%.
With `Cc1ccsc1C(=O)OCc1nc2sc3c(c2c(=O)[nH]1)CCCC3` the figure was -0.18%; with `Cc1ccc(/C=C/C(=O)OCC(=O)c2cc(C)c(C)cc2C)o1`, 1.01%; with `O=C(CSc1ncnc2c1nnn2Cc1ccc(F)cc1)NC1CCCC1`, -1.58%.
The figure for `CSc1nnc(C)n1Cc1ccccc1` is -0.73%; for `Cc1cc(-c2nn(C)c(=O)c3ccccc23)cc(C)c1OC(=O)Nc1ccc(Cl)cc1` it is 1.43%.
With `CC1CN(CC(=O)Nc2ccccc2C(C)C)CC(C)O1` (centres undefined) the figure was -1.49%.
With `Cc1ccc(S(=O)(=O)NC(c2ccccc2)c2nnc(-c3ccccc3)o2)cc1` (centres undefined), the inhibition is -0.19%.
For the molecule `COc1ccccc1NC(=O)c1ccc(N2CC3CC(C2)c2cccc(=O)n2C3)c(NC(=O)c2cccnc2)c1` (centres undefined), the inhibition was -1.5%.
Turning to `FC(F)Oc1ccc(-c2csc(=Nc3cccnc3)n2C2CC2)cc1`, the inhibition was 3.62%.
`COCCn1c(C)cc(C(=O)CSc2nc(C)c(C)n2C2CCCCC2)c1C`: the inhibition was -0.27%.
With `C=CCn1c(CCSCc2ccc(OC)cc2)n[nH]c1=S` the figure was -0.73%.
The figure for `COc1ccc(-c2noc(C3CCN(C(=O)OC(C)(C)C)CC3)c2C(=O)O)cc1` is 1.39%; for `CCCCn1c(N)c(N(C(=O)c2ccc(Cl)c(Cl)c2)C2CCCC2)c(=O)[nH]c1=O` it is 2.21%; for `CCOCCCn1c(CC(N)=O)n[nH]c1=S` it is 0.4%.
The figure for `CCOCCCNc1nc2ccccc2nc1NS(=O)(=O)c1cccc2nsnc12` is 0.69%; for `Cc1cccc(NC(=O)NCC(=O)NC2CC2)c1` it is -0.65%; for `C=CCN(S(=O)(=O)c1ccc(Cl)cc1)S(=O)(=O)c1ccccc1OC` it is 5.47%.
Take `CCOC(=O)C1=C(CN2CCn3cccc3C2C)NC(=O)NC1c1ccc(Cl)cc1` (centres undefined): the inhibition is -0.37%.
On to `CC(Oc1ccc(F)cc1)C(=O)O` (centres undefined), for which the inhibition was -0.06%.
